Test results reported in PubChem BioAssay AID651871 (Sanford-Burnham Center for Chemical Genomics, 2012).
Where “and” joins values, the source holds several entries; their conditions need not be identical. Identical values can stand only once.

Test system: H9c2
Experiment: cardiomyocyte survival under oxidative or metabolic stress – cell-based, panel, H9c2 and HL-1, ATP luminescence, set 2, SAR follow-up (AID 651871);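 further: cells exposed to stressor for 2 h before ATP readout; reference of the scale not given here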
Details: H9c2/HL-1 cardiomyocytes, 2-deoxyglucose stress, with 2-deoxyglucose; run 5, at 79 µM (top of the series)

Structure (SMILES)	activity (protection/inhibition)
CCOC(=O)c1cccc(NC(=O)CNC(=O)c2cc(-c3cc(OC)c(OC)c(OC)c3)nc3ccccc23)c1	97.3%
COc1ccc2nc(-c3cc(OC)c(OC)c(OC)c3)cc(C(=O)NCC(=O)Nc3ccc(C(C)=O)cc3)c2c1	70.9%
COc1ccc2c(c1OC)C(=O)N1c3ccccc3C(=O)N(Cc3cccc(Cl)c3Cl)C21 (stereo not drawn)	88% and 69.1% and -5.13%
